A selection: hits, their analogues and other compounds. The true share with any hit is near 1.1%.
HTR5A ag ctr: HTR5A agonists in luminescence cell assay, primary screen, counter-screen for OPRM1-OPRD1 heterodimer agonist project, full-deck HTS; cell-based; activation, % at 9.3 µM; 5-hydroxytryptamine receptor 5A (Homo sapiens), P47898; 0.61% of 340,000 active; AID 504692, 2011; in the data active means activation mostly above about 9.5%, no sharp cut-off; inactive means mostly below about 7.6%;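 further: 0% = cells with vehicle only and 100% = reference agonist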
MOR-DOR inv ag: inverse agonists of MOR-DOR heterodimerization, primary screen, cell-based, luminescence; Mu-type opioid receptor (Homo sapiens) + Delta-type opioid receptor (Homo sapiens), …; cell-based MOR-DOR heterodimer luminescence, inverse agonism; inhibition, % at 9.3 µM; 0.21% of 340,000 active; AID 504357, 2011; in the data active means inhibition above about 22%, passing the limit was not always enough;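 further: 0% = cells with DMSO and 100% = wells without cells with DMSO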
Target sequence (P35372 whole entry, looked up): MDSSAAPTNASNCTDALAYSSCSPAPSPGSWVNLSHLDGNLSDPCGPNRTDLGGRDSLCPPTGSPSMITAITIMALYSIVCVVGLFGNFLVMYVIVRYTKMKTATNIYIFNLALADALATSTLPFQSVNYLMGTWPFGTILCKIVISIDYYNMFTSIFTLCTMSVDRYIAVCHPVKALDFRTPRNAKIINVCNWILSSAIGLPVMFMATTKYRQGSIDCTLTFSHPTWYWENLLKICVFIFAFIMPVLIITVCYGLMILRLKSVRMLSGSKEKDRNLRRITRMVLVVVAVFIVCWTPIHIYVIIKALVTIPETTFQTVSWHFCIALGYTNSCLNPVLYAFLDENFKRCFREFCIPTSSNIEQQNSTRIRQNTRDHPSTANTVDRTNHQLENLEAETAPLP
Target sequence (P41143 whole entry, looked up): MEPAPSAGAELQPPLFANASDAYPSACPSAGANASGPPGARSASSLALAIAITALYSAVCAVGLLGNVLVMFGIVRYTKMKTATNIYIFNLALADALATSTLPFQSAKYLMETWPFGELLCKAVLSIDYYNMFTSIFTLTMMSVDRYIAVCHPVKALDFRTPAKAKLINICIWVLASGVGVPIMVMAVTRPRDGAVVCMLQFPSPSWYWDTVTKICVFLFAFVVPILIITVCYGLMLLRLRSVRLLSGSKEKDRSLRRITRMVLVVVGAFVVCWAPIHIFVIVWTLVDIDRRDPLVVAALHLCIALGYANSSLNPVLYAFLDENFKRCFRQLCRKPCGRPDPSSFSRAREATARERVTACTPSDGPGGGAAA
MOR-DOR ag: agonists of OPRM1-OPRD1 heterodimerization, primary screen, cell-based, luminescence. activation, % at 9.3 µM. AID 504326, 2011. 0.3% of 340,000 active. cells; in the data active means activation above about 18%;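 further: 0% = vehicle-treated cells and 100% = reference agonist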
HTR5A inv ctr: HTR5A inverse agonists in luminescence cell assay, primary screen, counter-screen for OPRM1-OPRD1 heterodimer inverse agonist project, full-deck HTS | HTR5A cell line, inverse agonism | inhibition, % at 9.3 µM | 0.083% of 340,000 active; in the data active means inhibition mostly above about 23%, no sharp cut-off; inactive means mostly below about 18%;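 further: 0% = cells with DMSO and 100% = no-cell wells with DMSO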
MOR-DOR inv conf: inverse agonists of MOR-DOR heterodimerization, confirmation, cell-based, luminescence; shares compounds with MOR-DOR inv ag; cells expressing OPRM1/OPRD1 heterodimer; inhibition, % at 9.3 µM; 20% of 580 active; AID 504900, 2011; in the data active means inhibition above about 32%;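 further: 0% = cells with DMSO and 100% = wells lacking cells with DMSO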
HTR5A inv ctr2: HTR5A inverse agonists, counter-screen for OPRM1-OPRD1 inverse agonist project, cell-based, luminescence; shares compounds with MOR-DOR inv ag; AID 504914, 2011; 580 tested, under 10 active; inhibition, % at 9.3 µM; HTR5A-expressing cells, inverse agonism; call rule not given here;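 further: 0% = cells with DMSO and 100% = no-cell wells with DMSO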
* hit, by the source's call.

For Cc1ccc2c(c1)C(=O)C(=O)N2CC(=O)OC(C)C the results were HTR5A ag ctr -9.2, MOR-DOR inv ag 54.5*, MOR-DOR ag -9.7, HTR5A inv ctr 23.4, MOR-DOR inv conf 9.8 and HTR5A inv ctr2 -0.8.
For CN(c1ccc(OCC(=O)OCC(=O)Nc2ccc(OC(F)F)cc2)cc1)S(=O)(=O)c1cccs1 the results were HTR5A ag ctr 0.1, MOR-DOR inv ag 20.7, MOR-DOR ag -5.5 and HTR5A inv ctr 3.4.
Screening COc1cc(NC(=O)c2cc(C)on2)cc(OC)c1OC returned HTR5A ag ctr -1.1, MOR-DOR inv ag -2.7, MOR-DOR ag 0.5 and HTR5A inv ctr 12.2.
`Cc1ccc(-c2noc(CN3CCCCC3)n2)cc1` gave HTR5A ag ctr -4.5, MOR-DOR inv ag -2.7, MOR-DOR ag 0.5 and HTR5A inv ctr 13.8.
For O=C(CCOc1ccccc1)OCC(=O)c1cc2ccccc2o1 the results were HTR5A ag ctr -3.9, MOR-DOR inv ag 37.0*, MOR-DOR ag -8.8, HTR5A inv ctr 9.7, MOR-DOR inv conf -13.8 and HTR5A inv ctr2 28.0.
`O/C(=C\c1ccc2ccccc2n1)c1ccncc1` gave HTR5A ag ctr 0.5, MOR-DOR inv ag 14.3, MOR-DOR ag -2.5 and HTR5A inv ctr -9.0.
Screening Cc1ccc(CCNC(=O)c2cc(S(=O)(=O)N3CCCC3)cn2C)cc1 returned HTR5A ag ctr 2.3, MOR-DOR inv ag 5.6, MOR-DOR ag -0.9 and HTR5A inv ctr -7.0.
`Cc1nn(CCC(=O)NNC(=S)Nc2ccc(F)cc2)c(C)c1Br` gave HTR5A ag ctr -3.0, MOR-DOR inv ag 43.6*, MOR-DOR ag -7.9, HTR5A inv ctr -26.7, MOR-DOR inv conf 1.8 and HTR5A inv ctr2 7.4.
FC(F)(F)c1cnc(NNC(=S)Nc2ccccc2Cl)c(Cl)c1 was read as HTR5A ag ctr -9.1, MOR-DOR inv ag 43.2*, MOR-DOR ag -8.1, HTR5A inv ctr 29.2, MOR-DOR inv conf 44.0* and HTR5A inv ctr2 34.5.
CCC1Nc2ncnc(N3CCN(c4ccccc4)CC3)c2N(Cc2ccc(C)cc2)C1=O (centres undefined) was read as HTR5A ag ctr -16.4, MOR-DOR inv ag 50.0*, MOR-DOR ag -10.9, HTR5A inv ctr 36.1, MOR-DOR inv conf 35.6* and HTR5A inv ctr2 56.0*.
Brc1ccc(CN2CCCCCC2)cc1 was read as HTR5A ag ctr -2.1, MOR-DOR inv ag 17.4, MOR-DOR ag -3.5 and HTR5A inv ctr 1.7.
Screening NS(=O)(=O)c1ccc(N=C2C(=O)Nc3ccccc32)cc1 returned HTR5A ag ctr -2.5, MOR-DOR inv ag 64.4*, MOR-DOR ag -11.6, HTR5A inv ctr 6.5, MOR-DOR inv conf 27.0 and HTR5A inv ctr2 -6.7.
CC(C)(CNC(=O)c1cccc(F)c1)CNC(=O)c1cccc(F)c1 was read as HTR5A ag ctr 0.8, MOR-DOR inv ag -5.2, MOR-DOR ag 1.0 and HTR5A inv ctr -13.0.
Cc1cccc2c1cnn2C(=O)Nc1ccccc1Cl was read as HTR5A ag ctr 0.1, MOR-DOR inv ag 6.3, MOR-DOR ag -1.4 and HTR5A inv ctr -0.5.
CC(=O)NC12CC3CC(C1)CC(C(=O)N1CCN(S(=O)(=O)c4ccccc4[N+](=O)[O-])CC1)(C3)C2 was read as HTR5A ag ctr -2.6, MOR-DOR inv ag 1.9, MOR-DOR ag -0.5 and HTR5A inv ctr 6.3.
CCCc1c(C(=O)NNc2ccc(C)cc2)cnn1-c1ccccc1 was read as HTR5A ag ctr 2.1, MOR-DOR inv ag 39.3*, MOR-DOR ag -7.8, HTR5A inv ctr -0.9, MOR-DOR inv conf -3.2 and HTR5A inv ctr2 -15.7.
COc1ccc(C2N=C(c3ccccc3)C(C)(C)N2O)cc1 (centres undefined) was read as HTR5A ag ctr -1.3, MOR-DOR inv ag 43.5*, MOR-DOR ag -7.5, HTR5A inv ctr -22.9, MOR-DOR inv conf 11.6 and HTR5A inv ctr2 -0.3.
For CCC1=NC(c2ccc(Br)cc2)N(O)C1(C)C (centres undefined) the results were HTR5A ag ctr -1.1, MOR-DOR inv ag 33.1*, MOR-DOR ag -5.8, HTR5A inv ctr 3.0, MOR-DOR inv conf 25.5 and HTR5A inv ctr2 -6.5.

Source: PubChem
